KCNK3 inh: human KCNK3 channel inhibitors, primary screen, CHO cells, FluxOR thallium flux, B-score; hit rate 0.84% among 340,000; B-score at 10 µM; AID 602410, 2012; FluxOR fluorescence; active compounds read low; Potassium channel subfamily K member 3 (Homo sapiens), O14649;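 active = B-score under library mean minus 4 SD, starting fluorescence ratio at most library mean plus 5 SD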;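 note: more negative B-score means stronger inhibition of thallium flux through KCNK3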
Kir21 inh: inhibitors of mouse Kir2.1 inward-rectifier potassium channel; hit rate 0.85% among 310,000; Inward rectifier potassium channel 2 (Mus musculus), P35561; HEK293-Kir2.1, FluxOR thallium flux fluorescence; active compounds read low; AID 1672, 2009; B-score at 10 µM;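 active = fluorescence ratio B-score at or below minus 3 SD of library scores, with starting-brightness B-score within 2 SD, cut at about -4.2 in these data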;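 note: channel flux triggered by added potassium and thallium sulfate stimulus; B-score of peak minus minimum fluorescence over baseline after thallium stimulus; more negative B-score means stronger Kir2.1 block with less thallium influx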
KCNK9 block: KCNK9 potassium channel inhibitors, primary screen, HEK293 cells, thallium flux; Potassium channel subfamily K member 9 (Homo sapiens), Q9NPC2; FluxOR thallium flux fluorescence; active compounds read low; B-score at 10 µM; hit rate 1.2% among 310,000; AID 488922, 2010;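 active = ratio B-score over 3 SD below the library mean, with starting fluorescence within 5 SD of its mean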;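 note: negative B-score means less thallium flux so channel inhibition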
TMEM16A inh: TMEM16A chloride channel inhibitors, primary screen, cell-based, HTS; hit rate 1.2% among 310,000; normalized B-score (activity score, 25-100; higher = stronger inhibition) at 10 µM; Anoctamin-1 (Mus musculus), Q8BHY3; HEK293 TMEM16A/YFP iodide influx fluorescence, ionomycin;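 active = ratio plate-corrected score three or more library SD toward inhibition, starting fluorescence score within five deviations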;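 note: score derived from kinetic fluorescence span divided by baseline fluorescence per well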
ANO1 activ: TMEM16A chloride channel activators or potentiators, primary screen, cell-based, HTS; Anoctamin-1 (Mus musculus), Q8BHY3; HEK293 TMEM16A/YFP-H148Q/I152L, iodide quench fluorescence; active compounds read low; B-score at 10 µM; hit rate 0.3% among 340,000;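 active = fluorescence-ratio B-score plate-corrected deviation score at least 3 library SD below zero, with starting fluorescence score within 5 deviations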;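 note: channel opened by trigger with iodide after compound preincubation; score built on the fluorescence ratio of max minus min over baseline; more negative score means more quench and so TMEM16A activation or potentiation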
Starred values were filed as active, the others as inactive; i = inactive; x = no result given. Rows were chosen to be rich in hits. Some 3.5% of all compounds tested hit in one or more screens of this group.

SMILES	KCNK3 inh	Kir21 inh	KCNK9 block	TMEM16A inh	ANO1 activ
CN1CCN(NC(=O)c2cc(-c3ccc(Cl)s3)nc3ccccc23)CC1	i	-4.52*	i	i	i
Cc1[nH]n(-c2ccccc2)c(=O)c1/C=N/N1CCOCC1	i	-1.17	i	i	-7.38*
CN(C)c1c([N+](=O)[O-])ncn1C	i	-0.12	i	i	-9.62*
N#CCC(=N)N1CCN(c2ccc(F)cc2)CC1	i	0.85	i	i	i
CCCn1c2c(c(O)c(C(=O)Nc3nccs3)c1=O)CCCC2	i	0.18	-6.63*	i	i
COc1ccc(C(=O)N2CCCC(Nc3ccc(C)c(C)c3)C2)cc1F (configuration not stated)	i	0	i	i	i
O=C(CSc1ccc(F)cc1)Nc1ccc2c(c1)C(=O)NC2=O	i	-0.06	i	i	i
O=C(CSc1nccn1-c1ccc(Cl)cc1)N1CCCc2ccccc21	i	-9.34*	i	i	i
COC(=O)c1sccc1NC(=O)CSc1cc(Cl)ccc1Cl	i	-0.7	i	i	i
CC(C)(C)OC(=O)NN1CC(=O)N2Cc3[nH]c4ccccc4c3C[C@H]2C1=O	i	-0.67	i	i	i
COc1cc(OC)c(OC)cc1/C=C1\CCC/C(=C\c2cc(OC)c(OC)cc2OC)C1=O	i	-0.76	i	x	i
CCOc1cc(CNCc2cccnc2)cc(Br)c1OCC(N)=O	i	-0.02	i	i	i
C=CC[C@H](CC(=O)NCCO)C(=O)NCCOC(=O)[C@@H](CC=C)Cc1ccc(F)cc1	i	x	x	x	i
O=C(Nc1ccc(F)cc1)c1ccc(CSc2ccccc2)o1	i	-1.02	i	i	i
NS(=O)(=O)c1ccc(-c2cccc(/C=C3\SC(=O)NC3=O)c2)cc1	i	1.3	i	i	-4.86*
O=C(CCCOc1ccccc1)Nc1cccc(S(=O)(=O)N2CCCCCC2)c1	i	x	x	x	i
CNCCOc1ccccc1-c1ccccc1	i	-0.59	i	i	i
CCN(CCNCC(O)COCc1ccc(Cl)cc1)c1cccc(C)c1 (configuration not stated)	i	-7.52*	i	i	i
Cc1csc2nc(CNC(=O)C3CC=CCC3C(=O)O)cn12 (configuration not stated)	i	-1.93	i	i	i
CC(=O)NC(c1ccccc1)c1nc2ccccc2[nH]1 (configuration not stated)	-10.7*	-0.38	i	i	i
CCN1CCN(CCNC(=O)c2ccc(/C=C3/Sc4ccccc4N(Cc4cccc(Cl)c4)C3=O)cc2)CC1	i	-5.14*	i	i	i
CCOC(=O)N1CCN(CC(O)COc2ccc3c(c2)CCC3)CC1 (configuration not stated)	i	0.7	i	i	i
NS(=O)(=O)c1ccc(CCNC(=O)Cc2cccs2)cc1	i	-1.65	i	i	i
COc1cccc(CN2CCN(S(=O)(=O)c3ccc(Br)cc3)CC2)c1	-9.71*	-0.46	i	i	i
O=C(Cn1c(CO)nc2ccccc21)Nc1ccccc1Cl	i	-9.39*	i	i	i
SMILES	KCNK3 inh	Kir21 inh	KCNK9 block	TMEM16A inh	ANO1 activ
O=C(O)c1cccc(NC(=S)N/N=C/c2ccccc2OCc2ccc(Br)cc2)c1	i	-1.04	i	25*	i
O=c1cc(-c2ccc(Cl)cc2)nc(N2CCN(c3ccccc3)CC2)[nH]1	i	-1.03	-7.22*	i	i
Cc1ccc2nc(N(CCCN(C)C)C(=O)c3ccc(S(=O)(=O)N4CCc5ccccc5C4)cc3)sc2c1	i	-0.53	i	i	-5.3*
CCCOC(=O)c1ccc(Oc2c(-c3ccc(OC)cc3O)n[nH]c2C)cc1	i	0.02	i	i	i
Cc1ccc(NC(=O)Cn2c(=O)c3cccn3c3ccccc32)c(Cl)c1	i	-1.1	i	i	i
NNC(=O)c1c[nH]c2ccc(OCc3ccccc3)cc12	i	1.75	i	i	i
Cc1ccc(S(=O)(=O)Nc2cccnc2Oc2ccc(Cl)cc2)cc1	i	-5.01*	i	i	i
CCN(CC)c1ccc2nc3ccc(N)cc3[n+](-c3ccccc3)c2c1	-9.15*	x	x	x	i
CC1(C)CC(=O)C(C(C2=C(O)CC(C)(C)CC2=O)c2ccc(Br)s2)C(=O)C1 (configuration not stated)	i	-7.36*	i	i	i
CCOC(=O)/C(=N\Nc1ccc(Cl)cc1)c1csc(Nc2ccccc2)n1	i	0.24	i	100*	i
CC1CCN(CCC(=O)Nc2ccc(Br)cc2)CC1	i	-4.91*	i	i	i
CCC(C)N(C(=O)COc1ccc(NC(C)=O)cc1)C1CCS(=O)(=O)C1 (configuration not stated)	i	0.12	i	i	i
CC(C)c1ccc(NC(=O)c2ccc3c(c2)C(=O)N(Cc2cccnc2)C3=O)cc1	i	1.67	i	i	i
CC1SC2(NC1=O)C1CC3CC(C1)CC2C3 (configuration not stated)	i	-0.77	i	i	i
CC1=NN(c2ccccc2)C(=O)/C1=C/c1ccc(Cl)cc1	i	-0.05	i	25*	i
COc1ccc(Cl)cc1NC(=O)NCC1CCN(Cc2cc(C)ccc2C)CC1	i	-0.55	i	i	i
O=C(CCNC(=O)c1ccc(Br)cc1)NCCCN1CCCC1=O	i	x	x	x	i
Cc1cc(=O)oc2cc(OC(=O)c3ccco3)ccc12	i	-12.1*	i	x	i
Brc1ccc(C2=NC(Cc3ccccc3)CO2)cc1 (configuration not stated)	i	-0.32	i	i	i
NC(=O)C1CCCN(C(=O)c2ccc3c(c2)NC(=O)CS3)C1 (configuration not stated)	i	x	x	x	i
CSc1ccc2c(c1)N(CCC1CCCCN1C)c1ccccc1S2 (configuration not stated)	i	-8.24*	i	25*	i
Cc1ccccc1OCc1nnc(SCC(=O)O)n1-c1ccccc1	i	-0.07	i	i	i
C(=C\c1ccccc1)/C=N/N1CCN(c2ccccn2)CC1	i	0.04	i	i	i

Compound activity as filed in PubChem BioAssay.
